The list is not random: actives were taken first. Their share in the collection is about 5.9%.
Gal4-VP16 FLuc: Gal4-VP16 reporter inhibition counter-screen; Potency, µM (titrated, usually from 53.6 µM), for inactives: at the top dose activity, negative = inhibition, usual class: inhibitors; hit rate 3.5% among 310,000; Drosophila S2 Gal4-VP16 UAS-luciferase, luminescence, 20 h; AID 2546;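 also: Gal4-VP16 expression switched on by copper sulfate through the metallothionein promoter; % is scaled to controls: 0 for no effect and ±100 for the full control effect; nearly all actives have a fitted effect of over 50% in size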
GLP1R inv ag: GLP-1 receptor (human) inverse agonism; HEK293 GLP-1R CRE-luciferase, luminescence, 24 h; GLP-1R form is constitutively active; hit rate 1.6% among 410,000; AID 624417; P43220; Potency, µM (top dose mostly 38.3 µM), for inactives: at the highest dose activity change, negative = inhibition, usual class: inhibitors; also: % is scaled to controls: 0 for no effect and ±100 for the full control effect; nearly all actives have a fitted effect of over 55% in size
Target sequence (P43220 whole entry, looked up): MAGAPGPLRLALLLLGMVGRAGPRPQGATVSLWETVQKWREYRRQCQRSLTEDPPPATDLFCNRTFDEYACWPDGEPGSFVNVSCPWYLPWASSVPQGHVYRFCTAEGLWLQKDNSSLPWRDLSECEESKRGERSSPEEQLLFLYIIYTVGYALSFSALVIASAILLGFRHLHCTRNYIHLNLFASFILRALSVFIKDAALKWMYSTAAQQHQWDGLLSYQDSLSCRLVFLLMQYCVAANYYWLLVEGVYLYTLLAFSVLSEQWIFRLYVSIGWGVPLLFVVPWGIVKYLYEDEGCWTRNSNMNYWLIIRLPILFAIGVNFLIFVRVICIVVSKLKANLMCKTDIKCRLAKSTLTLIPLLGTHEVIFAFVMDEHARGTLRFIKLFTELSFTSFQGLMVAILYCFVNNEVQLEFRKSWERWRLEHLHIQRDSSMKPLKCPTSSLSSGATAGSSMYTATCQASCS
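Inverse agonism was detected as reduced cAMP-driven luciferase luminescence after 24 h compound treatment. The cells were HEK293 clones expressing constitutively active human GLP-1R with the reporter. Reporter-only and GPR119 cell lines served as counterscreen controls.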
RORg inh: ROR gamma (mouse) transcription inhibition | Drosophila S2 Gal4-RORgamma UAS-luciferase reporter, 20 h | AID 2551 | hit rate 5.4% among 310,000 | Potency, µM (series often up to 53.6 µM), without a hit: top-dose activity change, negative = inhibition, actives largely listed as inhibitors; also: % is scaled to controls: 0 for no effect and ±100 for the full control effect; nearly all actives have a fitted effect of over 60% in size
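Drosophila Schneider cells stably carrying a metallothionein-driven Gal4 DBD–ROR gamma fusion and a UAS-Photinus luciferase reporter were exposed to compound for 1 hr, then induced with copper sulfate (700 uM final) for 20 hr at ambient temperature before luminescence reading.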
GLP1R cytotox: cytotoxicity in counter-screen for GLP-1R inverse agonists | hit rate 0.13% among 410,000 | HEK293 cAMP-luciferase reporter cells, luminescence, 24 h | AID 624418 | Potency, µM (series often up to 38.3 µM), without a hit: top-dose activity change, negative = inhibition, most hits filed as inhibitors;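 also: loss of luciferase light is scored as toxicity; % is scaled to controls: 0 for no effect and ±100 for the full control effect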
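Step one: seed cells (200 cells/uL, DMEM with 10% Nu serum, 1% pen-strep). Step two: 12-hour incubation at 37 deg C. Step three: pin 23 nL compound, incubate 24 hr. Step four: add luciferase reagent, read luminescence 12 min later.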
GLP1R ag: GLP-1 receptor (human) agonism; P43220; HEK293 GLP-1R CRE-luciferase, luminescence, 4-6 h; cells express a hypersensitive GLP-1R form; Potency, µM (highest dose often 45.6 µM), without a hit: at the highest dose activation, most hits filed as activators; hit rate 0.007% among 380,000; also: % of control where 0% means no effect
Numbers without * were called inactive; ? = inconclusive; nt = no result given; [ ] = remark or other dose. Calls follow the shape of the dose curve; as a rule, active = well fitted curve in the direction sought with a large enough effect; inconclusive = small, poorly fitted or top-dose-only effect, or another doubt; inactive = no such curve, though single readings can be large; an effect the other way counts as inactive or inconclusive. Potency is read from the fitted curve at half-maximal effect.

SMILES	Gal4-VP16 FLuc	GLP1R inv ag	RORg inh	GLP1R cytotox	GLP1R ag
Cc1cc(N/N=C/c2ccc(N(C)C)cc2)nc(NCc2ccccc2)n1	-3%	-1%	-28%	7%	4%
CC(=O)c1sc(N/N=C2\CC3CC2C(C)C3(C)C)nc1C (stereo unspecified)	?	?	7.1µM*	?	8%
COc1ccc(/C=N/N=C2/NC(=O)C(c3ccccc3)S2)c(OC)c1 (stereo unspecified)	-3%[0.365 µM]	-1%	14µM*	-13%	0%
NC(=O)CCCc1nc(-c2ccccc2)no1	-14%	41%	-1%	-2%	8%
CCOc1ccc(C(=O)c2cn(Cc3ccc(Cl)cc3)c3cc(OC)c(OC)cc3c2=O)cc1	nt	-10%	nt	-17%	nt
COCCNC(=O)/C(C#N)=C/c1cccc(/C=C(\C#N)C(=O)NCCOC)c1	11µM*	2%	13µM*	19%	16%
COc1ccc(CN2C[C@H]3CCCN3c3cc(Br)ccc3S2(=O)=O)cc1	nt	0.89µM*	nt	-25%	15%
COc1cc(C(=O)OCC(=O)Nc2ccc(OC(F)F)cc2)cc(OC)c1OC	10%	15%	?	6%	10%
COCCN(CCOC)c1nc(C)nc2c1nc(-c1ccccc1)n2CCCN(C)C	4%	nt	-28%	nt	nt
CCCCOc1ccccc1NC(=O)CC1Nc2ccccc2NC1=O (stereo unspecified)	?	-11%	10µM*	3%	6%
CC(C)C(=O)NC(Nc1cc(C(F)(F)F)ccc1Cl)C(Cl)(Cl)Cl (stereo unspecified)	-12%	?	30%	9%	-1%
CC(=O)Nc1ccc(C23CC4CC(CC(C4)C2)C3)cc1	17%	0%	23%	0%	28%
COc1cc([N+](=O)[O-])cc(/C=N\NC(=O)C2COc3ccccc3O2)c1O (stereo unspecified)	3.2µM*	?	0.45µM*	?	-1%
COc1ccc(C(=O)N/N=C/c2ccc(OC)c(OS(=O)(=O)c3ccccc3)c2)cc1	2%	?	17%	?	-5%
O=C(NC1CCCCCC1)c1cc2ccccc2oc1=O	?	?	10µM*	-13%	19%
CC(C)=CCC/C(C)=C/CO/N=C1/C[C@@H](O)[C@@H](O)[C@@H]2[C@@H]3C(=O)N(C(C)(C)C)C(=O)[C@H]3CC[C@@H]12	6%[10 µM]	nt	1%[10 µM]	nt	nt
CCc1cccc(NC(=O)C(Cc2ccccc2)n2cccc2)c1 (stereo unspecified)	nt	?	nt	-7%	nt
OC(c1cc(-c2cccc(Cl)c2)nc2ccccc12)C1CCCCN1 (stereo unspecified)	nt	1.4µM*	nt	10µM*	-4%
COc1ccc(CCNC(=S)NC(=O)c2c(-c3ccccc3Cl)noc2C)cc1OC	?	?	8.9µM*	6%	?
COc1ccc(CCn2c(C)nc3c(c(=O)c4ccccc4n3C)c2=O)cc1	2%	-3%	-15%	-3%	12%
COC(=O)[C@H](C)[C@H](CC(C)C)NC(=O)[C@H](C)[C@H](CC(C)C)NC(=O)c1ccccn1	3%	nt	14%	nt	nt
O=C(Cc1cccs1)NNC(=S)NCc1ccc(Cl)cc1	-15%	?	4µM*	-12%	13%
Cc1cc(C)cc(NC(=O)CCc2c(C)nc3c(c2C)c(=O)n(C)c(=O)n3C)c1	nt	3%	nt	-3%	-2%
COc1ccc(-n2ccnc2CN2CCCC(CO)(Cc3cccc(OC)c3)C2)cc1 (stereo unspecified)	-9%	?	11µM*	96%	13%
O=C(Cl)c1cccc([N+](=O)[O-])c1	-7%	nt	-8%	nt	nt
SMILES	Gal4-VP16 FLuc	GLP1R inv ag	RORg inh	GLP1R cytotox	GLP1R ag
CCN(CC)c1ccc(NC(=O)COCc2cc(-c3ccc4c(c3)OCO4)on2)c(C)c1	nt	-4%	nt	1%	nt
COc1ccc2[nH]c(C)c(CCNC(=S)Nc3cccc(C)c3)c2c1	20µM*	?	5µM*	-20%	13%
Cc1ccc(Cn2c(C3CCCN3c3nc(-c4ccc(F)cc4)cs3)nc3cc(Cl)c(Cl)cc32)cc1 (stereo unspecified)	nt	-15%	nt	8%	-2%
CCCc1ccc(C(=O)O/N=C(\N)c2ccccn2)cc1	11µM*	-85%	13µM*	?	-8%
Cc1cccc(OCC(=O)Nc2cccc3cccnc23)c1C	nt	7%	nt	-1%	-2%
Cc1nc(S/C(=C\c2ccc(OCc3ccccc3Cl)cc2)C(=O)O)n[nH]1	?	8%	1µM*	6%	-16%
COC(=O)C1C(O)CC[C@H]2CN3CCc4c([nH]c5ccccc45)C3C[C@H]12 (stereo partly specified)	-7%	nt	-6%	nt	nt
Cn1sc(=O)n(Cc2ccccc2)c1=O	?	nt	3.2µM*	nt	nt
CCc1c2c(nc3ccc(OC)cc13)OC(CC)C2 (stereo unspecified)	21%	nt	-30%	nt	nt
O=C(CCCc1nc(-c2ccccc2Cl)no1)NC1CCCC1	?	-6%	8.9µM*	-19%	-3%
CS(=O)(=O)c1ccc(CNC(=O)[C@H]2C[C@@H]2[C@H](NP(=O)(c2ccccc2)c2ccccc2)c2ccccc2)cc1	-10%	nt	24%	nt	nt
C=CCN=C1NN=C(c2cc(C)n(CC=C)c2C)CS1	?	?	11µM*	?	0%
CC(=O)Nc1nc(C2COc3ccccc3O2)cs1 (stereo unspecified)	-1%[0.365 µM]	?	13µM*	12%	-1%
OC(COc1ccc2c(c1)OCO2)CN1CCN(c2ccccc2)CC1 (stereo unspecified)	-21%	8.9µM*	-16%	0%	1%
CC1CCCCC1NC(=S)Nc1ccc(Cl)cc1Cl (stereo unspecified)	?	11µM*	3.5µM*	?	1%
O=C1C(Cc2ccccc2)NC(=S)N1c1ccccc1 (stereo unspecified)	?	0%	11µM*	-1%	-10%
CC(Cc1cccs1)NC(=S)Nc1ccc(Cl)c(Cl)c1 (stereo unspecified)	?	?	7.9µM*	?	18%
O=C(NCCN1CCOCC1)NC1(C(F)(F)F)Oc2ccc(Cl)cc2O1 (stereo unspecified)	?	4%	0.32µM*	5%	2%
CC(=O)/C(=C\c1ccccc1)CC(=O)O	0%	nt	-3%	nt	nt
COc1cc(OC)c2cc(-c3ccncc3)cnc2c1	-11%	nt	-38%	nt	nt
COc1ccccc1-c1oc2ccccc2c(=O)c1OC	-2%	nt	-20%	nt	nt
CCOC(=O)CN(Cc1ccccc1)C(C(=O)NC1CCCCC1)c1ccccc1 (stereo unspecified)	nt	1%	nt	17%	nt
NNc1nnc(-c2ccccc2)c(-c2ccccc2)n1	?	0%	11µM*	?	1%
COc1ccc(COC(=O)c2ccc(Cl)c(S(=O)(=O)N3CC(C)OC(C)C3)c2)cc1 (stereo unspecified)	nt	8.9µM*	nt	5%	4%
COc1cc(CNCCc2ccccc2)ccc1OCC(N)=O	?	6%	4%	6%	-6%
Fc1ccc(/C=N\Nc2cccc(F)c2)cc1	2%	8%	-32%	-6%	11%
